MITF TRPM1 HTS: activators of MITF-driven TRPM1 promoter reporter, primary screen, cell-based, SK-MEL-5, luciferase, single point; SK-MEL-5 TRPM1-promoter luciferase, 24 h; % of positive control, neutral wells = 0; activation, % at 12.5 µM; hit rate 0.75% among 300,000; AID 588334, 2011;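 active = mean activation of at least 80% with every replicate also reaching 80%; inconclusive = mean reaches 80% but some replicate falls short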;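 note: 0% = neutral control wells and 100% = parthenolide positive control wells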
esBAF inh: Bmi1 luciferase reporter increase in mESCs, primary screen, esBAF inhibitor project, mouse ES cells, Bmi1 luciferase knock-in, single point; hit rate 2% among 350,000; reporter increase, % at 12.5 µM; AID 602393, 2012; 24 h; 100% = twice the neutral-well signal; in the data active = activation above about 40%; inconclusive = no clear call, values can overlap the other calls;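 note: 0% = median of the plate's neutral control wells and 100% = double that signal; a rise in the Bmi1 reporter signal indicates esBAF inhibition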
TRPM1 prom inh: inhibitors of MITF-dependent TRPM1 promoter reporter, primary screen, cell-based, SK-MEL-5, single point, luciferase | SK-MEL-5 TRPM1 promoter luciferase, 24 h | hit rate 0.83% among 330,000 | AID 488899, 2010 | inhibition, % at 12.5 µM;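 active = mean inhibition across replicates of 60% or more, whatever share of single replicates reaches that level; inconclusive = some that reach 60%, reason not given; inactive = mean inhibition across replicates below 60%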
EBV LMP1 NFkB: EBV LMP1-driven NF-kappaB luciferase reporter inhibitors, primary screen, cell-based, luminescence, single point. AID 504558, 2011. LMP1-induced NF-kappaB luciferase reporter cells. inhibition, % at 12.5 µM. hit rate 0.69% among 350,000; in the data active = inhibition above about 41%; inconclusive = no clear call, values can overlap the other calls;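 note: 0% = neutral control wells and 100% = reference inhibitor control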
Wnt act: Wnt/beta-catenin pathway activators, primary screen, cell-based, plate reader, single point; Wnt/beta-catenin reporter cell assay, activator; activation, % at 9.35 µM; hit rate 1.2% among 300,000; in the data active = activation above about 30%, passing the limit was not always enough; inconclusive = no clear call, values can overlap the other calls;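 note: 0% = neutral control wells and 100% = positive control wells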
Statin myotox sup: suppressors of statin myotoxicity in C2C12 myotubes, primary screen, cell-based, single point, plate reader. C2C12 myotubes + simvastatin, ATP luminescence, 48 h; scaled: DMSO 0, geranylgeraniol control 100. rescue of ATP level, % at 7.49 µM. hit rate 0.78% among 330,000;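 active = mean ATP rescue above about 67%, or every replicate alone reaching that limit, limit read from the data, passing the limit was not always enough; inconclusive = no clear call, values can overlap the other calls; inactive = mean under the limit and some replicate under it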;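 note: myotubes were challenged with 10 µM simvastatin during compound exposure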
Starred values were filed as active, the others as inactive. The list is not random: actives were taken first. Their share in the collection is about 4%.

`CCNC(=O)C[C@@H]1CC[C@@H]2[C@@H](COc3ccc(NC(=O)Cc4ccccc4)cc3C(=O)N2C)O1` gave esBAF inh 0 and Statin myotox sup -9.
Screening S=C(c1ccc(-c2cccc(Cl)c2)o1)N1CCCCC1 returned MITF TRPM1 HTS 93*, TRPM1 prom inh -88, EBV LMP1 NFkB -48 and Wnt act 40*.
`C[C@H](CO)N1C[C@H](C)[C@H](CN(C)Cc2ccc3c(c2)OCO3)Oc2ccc(NC(=O)Nc3cccc4ccccc34)cc2C1=O` gave esBAF inh 8 and Statin myotox sup 30.
Screening COc1cccc2cc(-c3nc(-c4cccs4)cs3)c(=O)oc12 returned MITF TRPM1 HTS 85*, TRPM1 prom inh -80, EBV LMP1 NFkB -27 and Wnt act 59*.
O=C(Nc1ccccc1O)c1c(O)c2c([nH]c1=O)CCCC2 was read as MITF TRPM1 HTS 27, esBAF inh 85*, TRPM1 prom inh -25, EBV LMP1 NFkB -43, Wnt act -2 and Statin myotox sup 12.
For c1ccc(C2Oc3ccccc3C3CC(c4cccs4)=NN32)cc1 (configuration not stated) the results were MITF TRPM1 HTS 8, esBAF inh 85*, TRPM1 prom inh -6, EBV LMP1 NFkB -6, Wnt act 38* and Statin myotox sup 14.
`O=C(/C=C/Nc1ccccc1)c1ccc(Cl)cc1Cl` gave esBAF inh -29, TRPM1 prom inh -65, EBV LMP1 NFkB -23, Wnt act 2 and Statin myotox sup 22.
COc1ccc(NC(=O)CSc2nnc(Cc3cccs3)n2-c2ccc(C)cc2)cc1 was read as MITF TRPM1 HTS -18, esBAF inh -8, TRPM1 prom inh 14, EBV LMP1 NFkB 14, Wnt act 2 and Statin myotox sup 27.
COc1ccc(NC(=O)N(C)C[C@H]2Oc3ccc(NC(=O)CCCCCC(=O)Nc4ccccc4N)cc3CC(=O)N([C@@H](C)CO)C[C@@H]2C)cc1 was read as esBAF inh 1 and Statin myotox sup 11.
Cc1c(Br)c(=O)oc2c(C)c(O)ccc12 was read as MITF TRPM1 HTS 6, TRPM1 prom inh -9 and EBV LMP1 NFkB 3.
CCCc1cc(=O)oc2c(C)c(OC(C)C(=O)NCc3ccccn3)ccc12 (configuration not stated) was read as MITF TRPM1 HTS -7, esBAF inh -10, TRPM1 prom inh 10, EBV LMP1 NFkB 6, Wnt act -1 and Statin myotox sup -9.
`O=C(c1ccccc1)c1ccc(OCC(O)CN2CCCCC2)cc1` (configuration not stated) gave esBAF inh -3, TRPM1 prom inh -3 and EBV LMP1 NFkB 2.
`COc1ccc(C(=O)CNc2ccccc2C#N)cc1` gave MITF TRPM1 HTS 60, esBAF inh 50*, TRPM1 prom inh -60, EBV LMP1 NFkB -23, Wnt act 5 and Statin myotox sup -4.
`COc1ccc(NC(=O)c2cc(C)n(Cc3cccs3)c2C)cc1` gave TRPM1 prom inh -90, EBV LMP1 NFkB -15 and Wnt act 68*.
Screening O=C(Nc1cccc(O)c1)c1noc2c1CCc1ccccc1-2 returned MITF TRPM1 HTS 15, esBAF inh -33, TRPM1 prom inh -13, EBV LMP1 NFkB 1 and Statin myotox sup 7.
Screening Cc1cccc(NC(=O)Nc2ccc3c(c2)C(=O)N(C)[C@H]2CC[C@H](CC(=O)NCc4ccccc4Cl)O[C@H]2CO3)c1 returned esBAF inh 12 and Statin myotox sup -42.
For COc1cc(SC)ccc1C(=O)NC(C)C the results were MITF TRPM1 HTS 3, esBAF inh -4, TRPM1 prom inh 0, EBV LMP1 NFkB -3 and Wnt act 1.
`O=C(CCCCCCC(=O)c1ccccc1)c1ccccc1` gave EBV LMP1 NFkB -8 and Wnt act 2.

Compound activity (PubChem)
